Screening data deposited in PubChem BioAssay by National Center for Advancing Translational Sciences (NCATS).
Marburg entry inh: blocks Marburg virus binding to or entry into cells; Marburg virus pseudotyped entry inhibition, cell reporter; Potency, µM (top dose mostly 37.8 µM), hits mostly inhibitors; actives 1.8% (n = 300,000); calls by dose curve; tested in HEK293 cells
HCV inhibitor: blocks hepatitis C virus | Huh7.5.1 HCVcc-Cre infection, luciferase reporter, 44 h | Potency, µM (titrated, usually from 41.8 µM), hits mostly inhibitors | actives 3.4% (n = 340,000); active = well fitted inhibition curve with a large enough effect; inconclusive = small, poorly fitted or top-dose-only effect, or another doubt; inactive = no such curve, though single readings can be large or run the other way
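1,000 cells/well; 4 h culture; + compound; + HCVcc-Cre (~0.5 moi); 44 h; luciferase substrate, RT 15 min; read 15 sec.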
VACV Venus inh: inhibitors of vaccinia virus (Venus reporter); AID 720580; Potency, µM (top dose mostly 36.5 µM), actives largely listed as inhibitors; actives 0.46% (n = 330,000); Vaccinia virus Venus reporter expression, fluorescence; calls by dose curve; tested in A549 cells; note: nearly all actives have a fitted effect of over 30% in size
VACV mCherry inh: vaccinia inhibition (mCherry reporter); Vaccinia virus mCherry reporter infection, fluorescence; Potency, µM (titrated, usually from 36.5 µM), most hits filed as inhibitors; actives 0.63% (n = 310,000); AID 720579; calls by dose curve; tested in A549 cells; note: nearly all actives have a fitted effect of over 35% in size
Lassa entry inh: Lassa virus entry inhibition | Lassa virus pseudotype entry inhibition, cell reporter | Potency, µM (series often up to 37.9 µM), usual class: inhibitors | actives 1.2% (n = 300,000); calls by dose curve; tested in HEK293 cells; note: nearly all actives have a fitted effect of over 50% in size
Hits are given with their value; – = inactive; ? = inconclusive; · = not tested or not shown; ! = a repeat was not active; [ ] = dose if it differs, or a comment. Only some compounds are listed: those with a hit (about 4.6% of all), similar ones and a draw of the others.

SMILES | Marburg entry inh | HCV inhibitor | VACV Venus inh | VACV mCherry inh | Lassa entry inh
CCCOc1cccc([C@H]2/C(=C(/O)c3ccc(F)cc3)C(=O)C(=O)N2CCN(C)C)c1 | – | · | · | · | ·
Cc1ccc(S(=O)(=O)N2CCN(c3nc(-c4cccs4)nc4c3ncn4COC(=O)C(C)(C)C)CC2)cc1 | · | · | – | – | ·
COc1ccc2c(C)cc(SCC#N)nc2c1 | – | ? | · | · | –
Cc1cc2oc(=O)cc(CN3CCN(S(=O)(=O)c4ccc5c(c4)OCCO5)CC3)c2cc1C | – | 7.1µM | · | · | –
COc1cccc(CNC(=O)c2c3c(nc4ccccc24)C(=O)N(C2CCCCC2)C3)c1 | · | · | – | – | –
O=C(c1cccs1)N1C[C@H](O)[C@H](n2cc(C3CC3)nn2)C[C@@H]1c1ccccc1 | · | · | · | · | –
CCOC(=O)N1CCC(N(CCN(C)C)C(=S)Nc2ccc(Oc3ccccc3)cc2)CC1 | ? | 11µM | – | – | ?
FC(F)(F)c1nc(N2CCCC2)ncc1-c1nnnn1-c1ccc(Cl)cc1 | ? | 10µM | ? | ? | ?
Cc1ccc(NC(=O)CN2CCC(Cc3ccccc3)CC2)cc1S(=O)(=O)N(C)C | · | 11µM | · | · | ·
O=[N+]([O-])c1ccc(N2CCN(CCOc3nonc3-c3ccccc3)CC2)c(Cl)c1 | – | 6.3µM | – | – | –
O=C(NC1CC(=O)N(c2ccc(Cl)cc2)C1)c1ccc2c(c1)OCO2 (stereo not drawn) | · | · | – | – | –
Cc1ccc(-c2nc3ccccn3c2Nc2ccccc2C)o1 | · | · | – | – | ·
CCOc1ccc(CCNC(=O)c2cc(Nc3ccc(C)cc3C)nc3ccccc23)cc1OCC | – | · | – | – | –
Clc1ccc(-c2noc3ncnc(NCCc4ccccc4)c23)cc1 | · | · | – | – | 4µM
N#Cc1cc(C#N)c(N2CCN(c3cccc(Cl)n3)CC2)nc1N | ? | 11µM | · | · | –
C=CCn1c(N)cc(=O)nc1SC(C)C(=O)Nc1ccc(C(=O)OCC)cc1 (stereo not drawn) | – | – | – | – | –
CCC(=O)OCC(=O)N=c1sccn1Cc1ccccc1Cl | – | – | – | – | –
O=C(NC1CCCCC1)N1CCNCC1 | – | – | – | – | –
CCCCN1CCC(COC(=O)c2cc(Cl)c(N)c3c2OCCO3)CC1 | 11µM | – | – | – | ·
CC(=O)c1c(C)[nH]c(C(=O)Nc2nc(C)cs2)c1C | 1.8µM | – | – | – | 2.2µM
Cc1ccc2sc(N(CCCN(C)C)C(=O)c3ccco3)nc2c1C | · | · | – | – | –
COc1ccc(N2CCN(CCCN)CC2)cc1 | ? | 10µM | – | – | ?
Cc1ccc(-n2nnnc2-c2cnn(-c3ccc(F)cc3)c2C(F)(F)F)cc1 | ? | ? | · | · | 15µM
C[N+](C)(C)CCC(=O)c1cccc2ccccc12 | 4.5µM | · | ? | ? | ·
Cc1nn(-c2ccccc2)c2sc(C(=O)N3CCCCC3)cc12 | ? | ? | – | · | ?
SMILES | Marburg entry inh | HCV inhibitor | VACV Venus inh | VACV mCherry inh | Lassa entry inh
CCc1ccc(/C=C2\SC(=S)N(CCC(=O)N3CCN(C)CC3)C2=O)cc1 | · | – | 10µM | ? | ·
CCOc1ccc(CNC(=O)c2cnc3sc(N4CCC(C)CC4)nn3c2=O)cc1OC | · | · | – | – | –
C1CCN(CCCNC2C3CC4CC(C3)CC2C4)C1 (stereo not drawn) | ? | 2.5µM | – | – | ?
O=C(CN1C(=O)NC2(CCCC2)C1=O)Nc1nc(-c2ccc(F)c(F)c2)cs1 | · | 4µM | · | · | ·
N#Cc1c2ccc(OCC(=O)NCc3ccco3)cc2n2ccccc12 | – | ? | – | – | –
Cc1ccc(Sc2ccc(NC(=O)CCN3C(=O)NC4(CCCC4)C3=O)cc2)c(C)c1 | · | 4µM | · | · | ·
FC(F)(F)c1nc(-c2ccncc2)ncc1-c1nnnn1-c1ccccc1 | – | – | · | · | –
COC(=O)CC1Oc2ccccc2-n2cc(-c3ccc(F)cc3)nc21 (stereo not drawn) | – | · | – | – | ?
CC(C)CCn1c(N)c(C(=O)NCc2cccs2)c2nc3ccccc3nc21 | ? | 14µM | – | – | –
CCCn1c2ccc(/C(C)=N\O)cc2c2cc(/C(C)=N/O)ccc21 | ? | 13µM | – | – | –
C=CC[n+]1c(-c2ccc(OC)cc2)csc1NNC(=O)Nc1ccccc1 | – | 11µM | – | – | ?
O=C1N=C(N2CCOCC2)SC1=Cc1ccco1 | – | – | – | – | –
OC(CN1CCC(Cc2ccc(F)cc2)CC1)c1ccc(Cl)cc1 (stereo not drawn) | 7.1µM | · | · | · | ?
CC1CC(CCN)(c2ccccc2)C(C)CN1C (stereo not drawn) | 4µM | – | –[7.34 µM] | –[7.34 µM] | –
COc1ccccc1/C=C/C(=O)Nc1cccc(S(=O)(=O)N2CCOCC2)c1 | – | ? | – | – | –
COc1cc(/C=C/C(=O)NC(=O)c2ccccc2O)ccc1OC(C)=O | · | – | ? | 5.6µM | ·
O=C(Nc1cccc(-c2cn3ccsc3n2)c1)c1ccccc1 | – | 25µM | – | · | –
CCc1nc(SCc2ccc(OCC(C)C)cc2)n[nH]1 | 7.9µM | ? | – | – | ?
COc1ccc(/C=c2\[nH]c(=O)/c(=C/c3ccc(OC)c(OC)c3)[nH]c2=O)cc1OC | · | · | – | – | ·
CCOC(=O)c1ccc(NC(=O)C(C)Sc2nc(=O)cc(N)n2CCc2ccccc2)cc1 (stereo not drawn) | 5µM | · | – | – | –
Cc1nc(N2C(=O)c3oc4ccccc4c(=O)c3C2c2ccccc2F)sc1C (stereo not drawn) | ? | · | – | – | ?
O=C(Nc1ccc(-c2cn3ccccc3n2)cc1)c1cccs1 | 15µM | ? | – | – | ?
O=C(Nc1c(C(=O)N2CCN(c3ccccc3F)CC2)oc2ccccc12)c1cccc(F)c1 | · | · | – | – | –
CCOC(=O)N/N=C/c1c(C)nn(-c2cccc(C(F)(F)F)c2)c1Cl | ? | 2.2µM | ? | ? | 7.1µM
CCOC(=O)N1CCN(C(=O)CSCC(=O)Nc2nc(-c3ccc(OC)cc3)cs2)CC1 | ? | ? | · | · | –
SMILES | Marburg entry inh | HCV inhibitor | VACV Venus inh | VACV mCherry inh | Lassa entry inh
COc1cc2c(cc1OC)C(c1cc(-c3cc(Cl)ccc3Cl)oc1C)=NCC2 | · | · | – | – | ·
COCCNC(=O)c1c(-c2ccccc2)c(-c2ccccc2)nn(C)c1=O | – | · | – | – | –
Cc1cc(=O)oc2c3c(cc(OCC(=O)NCCC(=O)O)c12)OC(C)(C)CC3 | · | – | · | · | ·
CCc1ccc2c(Cl)c(C(=O)N/N=C/c3c[nH]c4ccccc34)sc2c1 | ? | ? | ? | · | 10µM
C(=C\c1ccccc1)/CN1CCN(C(c2ccccc2)c2ccccc2)CC1 | 21µM! | –[8.37 µM] | – | – | 15µM!
C[C@H](NC(=O)OC(C)(C)C)[C@@H](O)c1ccco1 | · | · | – | – | ·
NCCCN1CCN(c2ccccc2)CC1 | – | ? | – | – | –
